Shown is part of a subset that was picked to be rich in hits.
ERG-DNA inh: inhibitors of human ERG Ets domain-DNA interaction | P11308 | fluorescence polarization, His-ERG Ets domain / labelled DNA | Potency, µM (titrated, usually from 76.9 µM), for the others: at the highest dose FP activity, negative = inhibition, hits mostly inhibitors | 370,000 tested, 0.028% active | AID 624246; active = well fitted inhibition curve with a large enough effect in the polarisation, with a control signal flat; inconclusive = small, poorly fitted or top-dose-only effect, or effect the other way, or a change in a side signal; inactive = no such curve, though single readings can be large or run the other way; the % refers to the polarisation;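 note: polarization taken with two DNA probes labelled with fluorescein and Texas red; potency is the fitted concentration of half-maximal effect; % of control where 0% means no effect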
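His-tagged ERG Ets domain (1 uM in the protein solution; 300mM KCl, 50mM Tris-HCl, 1mM EDTA, 1mM DTT, pH 7.5) received compound, then a probe mix of 5 nM fluorescein-DNA and 100nM Texas-615-DNA. Fluorescence polarization was read for both dyes.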
a7 integrin act: activates integrin-mediated alleviation for muscular dystrophy. Potency, µM (doses to about 38.3 µM), for the others: at the top dose activation, actives largely listed as activators. 350,000 tested, 0.064% active. alpha7betagal myoblasts, beta-gal FDG fluorescence, 48 h. AID 624291;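 note: potency is the fitted concentration of half-maximal effect; 100% = response of the positive control SU9516; nearly all actives have a fitted effect of over 60% in size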
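alpha7betagal+/- myoblasts (passage 13, 250/well) treated 48 h at 37C with compounds at 1:260 dilution of DMSO stock. Lysed, then beta-galactosidase activity read as FDG fluorescence (ex 480/em 540) after 30 min, with pre-read for autofluorescence.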
RORg inh: blocks mouse ROR gamma transcriptional activity | Drosophila S2 Gal4-RORgamma UAS-luciferase reporter, 20 h | 310,000 tested, 5.4% active | Potency, µM (doses to about 53.6 µM), for inactives: at the highest dose activity change, negative = inhibition, usual class: inhibitors; note: potency is the fitted concentration of half-maximal effect; % is set by controls: 0 for no effect and ±100 for the full control effect; nearly all actives have a fitted effect of over 60% in size
Target sequence (P51450 whole entry, looked up, the tested form may be a part): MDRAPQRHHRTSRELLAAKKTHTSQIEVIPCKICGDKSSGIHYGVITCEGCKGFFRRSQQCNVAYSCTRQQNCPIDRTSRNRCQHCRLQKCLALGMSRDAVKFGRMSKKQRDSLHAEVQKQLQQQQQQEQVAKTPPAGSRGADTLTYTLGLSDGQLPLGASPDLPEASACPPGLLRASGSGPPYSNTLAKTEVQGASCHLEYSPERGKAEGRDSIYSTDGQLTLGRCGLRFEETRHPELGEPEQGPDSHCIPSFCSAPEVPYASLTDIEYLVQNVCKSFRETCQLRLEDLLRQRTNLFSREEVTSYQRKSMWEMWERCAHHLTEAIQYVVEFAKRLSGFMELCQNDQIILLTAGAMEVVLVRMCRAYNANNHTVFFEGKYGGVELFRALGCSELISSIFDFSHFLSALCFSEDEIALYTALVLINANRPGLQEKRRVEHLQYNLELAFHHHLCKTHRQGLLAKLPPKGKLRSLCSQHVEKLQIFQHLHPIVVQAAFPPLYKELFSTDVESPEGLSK
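Using a luciferase readout, inhibitors were identified by reduced reporter activity in Drosophila cells coexpressing a copper-inducible Gal4–ROR gamma fusion and UAS-driven Photinus luciferase, incubated 20 hr after 700 uM copper sulfate.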
Giardia kill: kills Giardia lamblia; Giardia lamblia trophozoite viability; activity change, % at 7.66 µM, hits read low; 340,000 tested, 0.15% active; AID 540267; in the data active = activity change below about -80%; inconclusive = between about -30% and that limit;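 note: parasites exposed to compound for two days anaerobically before the ATP read; % is set by controls: 0 for no effect and ±100 for the full control effect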
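Compounds were tested on trophozoites seeded at 100 cells/well and held 48 hrs at 37 deg C anaerobically. An ATP-based luminescent kit measured the remaining live cells.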
Gal4-VP16 FLuc: inhibits Gal4-VP16 luciferase reporter, ROR gamma counter-screen | Drosophila S2 Gal4-VP16 UAS-luciferase, luminescence, 20 h | Potency, µM (highest dose often 53.6 µM), for inactives: at the highest dose activity, negative = inhibition, hits mostly inhibitors | 310,000 tested, 3.5% active | AID 2546;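 note: Gal4-VP16 expression switched on by copper sulfate through the metallothionein promoter; potency is the fitted concentration of half-maximal effect; % is set by controls: 0 for no effect and ±100 for the full control effect; nearly all actives have a fitted effect of over 50% in size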
Numbers without * were called inactive; ? = inconclusive; . = not tested or not shown; [ ] = remark or other dose. Unless noted, calls come from the whole dose curve; as a rule, active = well fitted curve in the direction sought with a large enough effect; inconclusive = small, poorly fitted or top-dose-only effect, or another doubt; inactive = no such curve, though single readings can be large; an effect the other way counts as inactive or inconclusive.

SMILES	ERG-DNA inh	a7 integrin act	RORg inh	Giardia kill	Gal4-VP16 FLuc
Cc1cccc(CNC(=O)CCCN2C(=O)COc3ccc(C)cc32)c1	5%	.	.	.	.
C=CCc1c(C)nc(C)nc1N/N=C/c1ccc([N+](=O)[O-])cc1	-1%	-16%	11µM*	5	-4%
O=C(NC(=S)Nc1ccccc1Cl)c1cncc(Br)c1	5%	-3%	2.5µM*	0	4.5µM*
COc1cc2c(cc1OC)C(c1ccc(-c3ccccc3Cl)o1)=NCC2	3%	9%[7.66 µM]	11µM*	5	11µM*
O=C1CN(C(=O)COC(=O)c2ccc(Cl)c(S(=O)(=O)N3CCCCC3)c2)c2ccccc2N1	4%	-38%	.	4	.
CC(=O)/C(=C(/O)c1ccccc1)c1nc2ccccc2[nH]1	4%	18%	-17%	0	-15%
N=C1/C(=C\c2ccc(OC(=O)c3ccccc3Cl)cc2)C(=O)N=C2SC(N3CCOCC3)=NN12	16%	10%	-44%	6	-26%
Cc1nc2cc(C(=O)OCC(=O)NC(C)C(C)C)ccc2n1-c1ccccc1 (centres undefined)	-1%	-9%	-27%	10	28µM*
COc1ccc(C(=O)NC(=S)NC(C)(C)C)cc1Br	0%	-40%	2µM*	-14	7.9µM*
O=C(NNC(=O)c1cnccn1)c1ccc(Cl)cc1	-2%	-14%	8.9µM*	-18	16µM*
Fc1ccc(NC(=S)NN2CCOCC2)cc1Cl	10%	9%	2.8µM*	-13	?
O=C(Nc1cc(F)ccc1F)N1CCN(c2ccnc3cc(Cl)ccc23)CC1	7%	10%	53%	-13	13µM*
Cc1cc(C)c2oc(C(=O)Nc3nc4ccc(Cl)cc4s3)cc(=O)c2c1	10%	.	.	.	.
FC(F)(F)c1cccc(NC(=S)N2CCN(c3cccc(C(F)(F)F)c3)CC2)c1	-1%	-18%	11µM*	24	-21%
CCOc1ccccc1NC(=S)Nn1cnnc1	0%	7%	-34%	-1	-15%
CCOC(=O)/C(=N\Nc1ccc(Cl)cc1)Sc1nnc(-c2ccc(OC)cc2)n1C	-14%	0%	4.5µM*	8	6.3µM*
COc1ccc2[nH]c(S(=O)Cc3ncc(C)c(OC)c3C)nc2n1 (centres undefined)	.	.	3%	.	1%
CC(C)Cn1c(=O)c2ccccc2n2c(CCC(=O)N3CCN(c4ccccc4)CC3)nnc12	3%	.	.	.	.
CC[C@H](C)[C@H](NC(=O)[C@H](N)Cc1ccc(O)cc1)C(=O)N[C@@H](CC(N)=O)C(=O)N[C@@H](CC(C)C)C(=O)N[C@H](C(=O)N[C@@H](C(=O)N[C@@H](CCCN=C(N)N)C(=O)N[C@@H](CCC(N)=O)C(=O)N[C@@H](CCCN=C(N)N)C(=O)N[C@H](Cc1ccc(O)cc1)C(N)=O)[C@@H](C)O)[C@@H](C)CC	.	.	-10%	.	-3%
CCCCC1(Cc2ccc([N+](=O)[O-])cc2)C(=O)N(c2ccccc2)N(c2ccccc2)C1=O	-1%	-50%	?	-3	7.1µM*
S=C(NCc1ccco1)Nc1ccc(N2CCOCC2)cc1	-5%	17%	-13%	-5	-3%
CCc1cc(-c2[nH]ncc2-c2ccc([N+](=O)[O-])cc2)c(O)cc1OC	-1%	44%	13µM*	2	20µM*
O=C(CSc1nnc(-c2ccco2)o1)c1ccc([N+](=O)[O-])cc1	4%	8%	0.79µM*	-3	0.89µM*
O=C(Nc1ccnn1C1CCN(Cc2cc(Cl)ccc2O)CC1)c1cccnc1	-8%	-16%	5%	-9	-12%
Cn1c(=O)[nH]c(NC2CCCCC2)c(N=O)c1=O	-3%	12%	-17%[10 µM]	-9	-1%
SMILES	ERG-DNA inh	a7 integrin act	RORg inh	Giardia kill	Gal4-VP16 FLuc
CCCOc1cccc(C(=O)Nc2cc(-c3ccccc3)no2)c1	8%	.	.	.	.
COc1ccc(CNC(=S)Nc2cccc(C)c2)cc1	2%	-13%	10µM*	3	20µM*
CS(=O)(=O)N1CCC2(CCN(Cc3nccs3)CC2)CC1	.	.	11%	.	2%
CC(=O)Nc1ccc(S(=O)(=O)N(C)CC(=O)OCC(=O)N2CC(C)OC(C)C2)cc1 (centres undefined)	9%	?	.	22	.
COc1ccc(N=[N+]([O-])c2ccc(OC)cc2)cc1	4%	11%	8.9µM*	-25	?
CCOc1ccc(N=Cc2ccc3ccccc3c2)cc1	8%	42%	3%	14	-11%

Screening results deposited in PubChem by National Center for Advancing Translational Sciences (NCATS).
